Screening data as filed in PubChem.
GLA inh pH 4.5 = inhibitors of human alpha-galactosidase A at pH 4.5; activity change, negative = inhibition, % at 105 µM; purified enzyme, 4-MU-alpha-Gal fluorescence, pH 4.5; 230,000 tested, under 10 active; P06280;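 note: 0% = full activity with enzyme and -100% = basal without enzyme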
HTT ATP protect = protects HTT-Q103 PC12 cells, measured by ATP. PC12 HTT-Q103 induced, cytoprotection, ATP luminescence, 40 h. Potency, µM (series often up to 56.4 µM), for the others: cytoprotection (ATP increase), usual class: activators. 230,000 tested, 0.14% active; note: potency is the fitted concentration of half-maximal effect; % of control where 0% means no effect; nearly all actives have a fitted effect of over 45% in size
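ATP quantification (ATPlite) reports survival of PC12 cells in which tebufenozide, 100 nM final, switches on Htt exon 1 with 103 glutamines linked to GFP; compounds are titrated.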
ERK EGF inh = EGF-driven ERK pathway inhibition; HEK293-V1b, EGF-stimulated phospho-ERK AlphaScreen; Potency, µM (titrated, usually from 11.5 µM), for the others: top-dose activity change, negative = inhibition, actives largely listed as inhibitors; 130,000 tested, 0.41% active; AID 1454;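 note: potency is the fitted concentration of half-maximal effect; plate controls were stimulated vehicle wells for no effect and unstimulated vehicle basal for full effect; nearly all actives have a fitted effect of over 55% in size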
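Homogeneous cell-based phospho-ERK assay: HEK293/V1b cells in 1% FBS, compound 30 min then EGF 5 min, AlphaScreen luminescence. Activity normalized between DMSO and 25 nM EGF controls; AC50 from Hill modelling.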
HttQ103 aggreg = mutant huntingtin aggregation inhibition; PC12 HttQ103-GFP aggregates, Acumen cytometry, 40 h; AID 1688; 220,000 tested, 1.1% active; Potency, µM (top dose mostly 46.1 µM), inactives show top-dose activity change, negative = inhibition, most hits filed as inhibitors; note: potency is the fitted concentration of half-maximal effect; % is set by controls: 0 for no effect and ±100 for the full control effect; nearly all actives have a fitted effect of over 60% in size
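PC12/HTTQ103-GFP, ecdysone-inducible; teb 100 nM; cpd qHTS titration; GFP aggregates read on laser cytometer, Ex 488/Em 500-530 nm.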
aGal spleen mod = inhibitors or activators of human alpha-galactosidase in spleen homogenate; Potency, µM (series often up to 80 µM), inactives show top-dose activity change, negative = inhibition, most hits filed as inhibitors; 240,000 tested, 0.008% active; human spleen homogenate, 4MU-alpha-Gal fluorescence, 40 min;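 note: potency is the fitted concentration of half-maximal effect; 0% = enzyme with vehicle and -100% = no enzyme basal signal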
Target sequence (P06280 32-429 limits assumed): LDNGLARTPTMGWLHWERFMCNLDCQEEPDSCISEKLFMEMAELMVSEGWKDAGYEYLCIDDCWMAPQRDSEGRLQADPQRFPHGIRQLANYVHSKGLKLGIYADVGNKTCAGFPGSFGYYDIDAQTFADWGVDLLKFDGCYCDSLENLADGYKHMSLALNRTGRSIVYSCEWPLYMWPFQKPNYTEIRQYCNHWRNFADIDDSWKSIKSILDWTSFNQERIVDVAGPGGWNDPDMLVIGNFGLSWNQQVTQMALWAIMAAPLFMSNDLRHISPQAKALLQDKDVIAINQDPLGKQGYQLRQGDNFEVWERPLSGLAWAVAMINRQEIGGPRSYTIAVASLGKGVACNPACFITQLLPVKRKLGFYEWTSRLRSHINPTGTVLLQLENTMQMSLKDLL
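Spleen homogenate 1 ug + cpd (titration) + 4-MU-alpha-D-galactopyranoside 1 mM; 37C 40 min; 50 mM citrate/phosphate pH 5.0, 0.01% Tween-20; stop pH 10; fluorescence 365/440; AC50 via Hill.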
Active calls of the source: *; ? = inconclusive; nt = not tested or not shown; ! = a repeat was not active; [ ] = another dose, or the depositor's remark. Hits are enriched below; roughly 1.2% of the tested compounds scored in any of these assays. Calls come from the whole dose curve; as a rule, active = well fitted curve in the direction sought with a large enough effect; inconclusive = small, poorly fitted or top-dose-only effect, or another doubt; inactive = no such curve, though single readings can be large; an effect the other way counts as inactive or inconclusive.

SMILES | GLA inh pH 4.5 | HTT ATP protect | ERK EGF inh | HttQ103 aggreg | aGal spleen mod
Cc1cc(C(=O)CN2C(=O)NC3(CCCc4sccc43)C2=O)c(C)n1-c1ccccc1 (centres undefined) | -10 | nt | 8% | 22µM* | -1%
CCOc1ccccc1-c1nnc2n1N=C(c1c(OC)cccc1OC)CS2 | nt | nt | nt | nt | -10%
CC12CCC(C[N+](C)(CCC[N+](C)(C)C)C1)C2(C)C (centres undefined) | nt | -1% | nt | 15% | nt
O=C(Nc1cccc2cccnc12)c1cccnc1 | -7 | -8% | nt | ? | 1%
O=C(N[C@@H](Cc1ccccc1)C(=O)OCc1ccccc1)c1nc[nH]c1C(=O)NC(c1ccccc1)c1ccccc1 | -7 | 8%[10 µM] | 40µM* | 17%[9.22 µM] | 4%
CN(C)c1ccc(-c2cc(C3C4C=CCCC4(C)C(=O)N3Cc3ccccc3)ccc2F)cc1 (centres undefined) | nt | nt | nt | nt | -2%
CCCc1cc(C(=O)N2CCN(C(c3ccccc3)c3ccccc3)CC2)no1 | -6 | -16%[10 µM] | nt | 22µM* | -6%
O=C(N/N=C/c1ccccc1[N+](=O)[O-])c1ccc2c(c1)OCCO2 | 0 | -92%[10 µM] | -4%[57.5 µM] | -16%[9.22 µM] | 6%
CCOC(=O)[C@H](CCc1ccccc1)N[C@@H](C)C(=O)N1[C@H](C(=O)O)C[C@H]2CCC[C@@H]21 | 4 | 3.2µM* | 3%[25.7 µM] | 4% | 2%[29.1 µM]
CCCS(=O)(=O)c1nnnn1-c1cccc(OC)c1 | 8 | -70% | nt | 3.5µM* | 14%
CCOC(=O)Cn1c(=O)c(-c2cc(Br)ccc2N)nc2ccccc21 | 8 | 16%[10 µM] | ? | 1%[9.22 µM] | 6%
Cc1ccc(SCC(=O)c2c(C)nc3ccccn23)cc1 | -8 | -79% | -6% | 14µM* | 3%
CN(C)c1ccnc2sc(C(N)=O)c(N)c12 | -10 | 26% | nt | 1.6µM* | -4%
Cn1c(=O)cnc2cnc(Nc3ccccc3)nc21 | nt | ? | -4% | nt | 1%
C#CCn1cc(/C=N/Nc2nc3ccccc3[nH]2)c2ccccc21 | 0 | 10%[10 µM] | 25µM* | 0% | -1%
Cn1c(=O)c2c(nc(NCc3ccccc3)n2Cc2ccc(F)cc2)n(C)c1=O | -15 | -21%[10 µM] | 5% | 20µM* | 1%
c1nc2sc3c(c2c2nnnn12)CCC3 | -4 | 15% | nt | ? | -17%
CC1C2CCC3C4CC=C5CC(N(C)C)CC[C@@]5(C)C4CC[C@@]32CN1C (some centres undefined) | -6 | ? | 27% | -2% | 4%
Cc1ccc(C[C@H](Cc2nc3ccccc3[nH]2)c2nc3ccccc3[nH]2)cc1 | nt | -9% | nt | nt | nt
CC1CCCCN1CCCOC(=O)c1ccccc1 (centres undefined) | nt | 13% | nt | -3% | nt
CCCCOc1ncnc2c1[nH]c1ccccc12 | -6 | -115% | nt | 4µM* | 0%
CCCCCCCCCCCCCCNCCO | nt | -4% | nt | -10% | nt
O=C1N=C2SCCN2C(=O)C1Cc1ccc(Cl)cc1 (centres undefined) | nt | -12% | nt | 27% | nt
c1ccc2c(c1)OCCOCCOCCOCCO2 | nt | nt | nt | nt | 13%
CN1/C(=C\P(=O)(N(C)C)N(C)C)C(C)(C)c2ccccc21 | 4 | -3%[10 µM] | nt | 11µM* | 8%
FC(F)(F)c1cc(-c2ccco2)nc(-n2cnc3ccccc32)n1 | -2 | -7% | nt | 7% | -3%
O=C(CN1CCOCC1)n1c2ccccc2c2ccccc21 | 5 | -8%[10 µM] | nt | 2.8µM* | -2%
O=C(Cl)c1c(Cl)cccc1Cl | nt | 12% | nt | nt | 11%
CCCS(=O)(=O)N1CCC(C(=O)NCCCN(CC)c2cccc(C)c2)CC1 | -2 | nt | nt | 32µM* | -2%
